Experiments:
Assay type in all cases: functional
[1] = biological target: Solute carrier family 2, facilitated glucose transporter member 1 (Homo sapiens) (UniProt P11166); test: ST_JUDE_LEISH: Cytotoxicity at 2uM final concentration against transgenic Leishmania Mexicana promastigotes LmGLUT1 that are glucose transport deficient and complemented with the human glucose transporter GLUT1. Activity is measured by DNA content using SYBR green in vitro
[2] = biological target: Hexose transporter 1 (Plasmodium falciparum) (UniProt O97467); test: ST_JUDE_LEISH: Cytotoxicity at 2uM final concentration against transgenic Leishmania Mexicana promastigotes LmPfHT that are glucose transport deficient and complemented with the Plasmodium falciparum hexose transporter. Activity is measured by DNA content using SYBR green in vitro
[3] = biological target: Glucose transporter (Leishmania mexicana) (UniProt O61059); test: ST_JUDE_LEISH: Cytotoxicity at 2uM final concentration against transgenic Leishmania Mexicana promastigotes LmGT2 that are glucose transport deficient and complemented with the L. Mexicana glucose transporter 2. Activity is measured by DNA content using SYBR green in vitro

Sequence of Solute carrier family 2, facilitated glucose transporter member 1 (Homo sapiens) (P11166 whole entry): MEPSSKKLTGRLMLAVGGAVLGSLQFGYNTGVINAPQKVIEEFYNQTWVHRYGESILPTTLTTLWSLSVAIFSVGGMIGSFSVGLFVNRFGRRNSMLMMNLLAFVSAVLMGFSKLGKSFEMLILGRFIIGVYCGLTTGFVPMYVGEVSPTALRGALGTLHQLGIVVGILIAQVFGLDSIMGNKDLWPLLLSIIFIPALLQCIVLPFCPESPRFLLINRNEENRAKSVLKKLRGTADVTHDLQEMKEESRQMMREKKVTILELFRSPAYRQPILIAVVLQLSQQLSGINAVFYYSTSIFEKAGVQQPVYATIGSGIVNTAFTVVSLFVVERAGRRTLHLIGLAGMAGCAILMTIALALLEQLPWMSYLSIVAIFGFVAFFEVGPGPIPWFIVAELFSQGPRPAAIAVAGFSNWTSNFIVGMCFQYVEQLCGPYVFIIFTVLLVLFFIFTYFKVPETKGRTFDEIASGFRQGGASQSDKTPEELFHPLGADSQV

What does the source list for `COc1ccccc1-c1csc(C(=O)NCC2CCN(Cc3ccc(C(C)(C)C)cc3)C2)c1` (stereo not given)?
inhibition [1]: 1.44%; inhibition [2]: 0.16%; inhibition [3]: 0.22%

Which inhibition [1] does the source give for `OC1CCCN(Cc2cccc(-c3ccc(-c4nc5cc(F)ccc5[nH]4)cc3)c2)C1` (stereo not given) here?
The inhibition was 4.24%.

What about the inhibition [2] of the same compound?
Its inhibition is 3.92%.

What about the inhibition [3] of the same compound?
The inhibition was 4.6%.

With `CC(C)CC(=O)N1CCNC[C@@H]1C(=O)NCCSCc1c(F)cccc1Cl` as the compound, how does the inhibition [1] read?
Its inhibition is 3.36%.

What about the inhibition [2] of the same compound?
The inhibition was 5.07%.

What about the inhibition [3] of the same compound?
The inhibition was 4.3%.

Which inhibition [1] does the source give for `CCOC(=O)N1CCN(CCCCCNc2cc(C)nc(NC(=N)Nc3ccc(Cl)cc3)n2)CC1` here?
Its inhibition is 6.99%.

What about the inhibition [2] of the same compound?
Its inhibition is 8.05%.

What about the inhibition [3] of the same compound?
The inhibition was 6.08%.

Which inhibition [1] does the source give for `Cc1nc(-c2ccc(C(F)(F)F)cn2)sc1C(=O)N1CCc2cc3nccc(N4CCN5CCC[C@H]5C4)c3cc21` here?
The inhibition was 7.49%.

What about the inhibition [2] of the same compound?
Its inhibition is 5.35%.

And the inhibition [3]?
Its inhibition is 0.8%.

Which results are given for `CCCC(C)N(Cc1ccc(C(C)(C)C)cc1)C(=O)c1cccc(OC)c1` (stereo not given)?
inhibition [1]: -0.57%; inhibition [2]: -0.47%; inhibition [3]: -2.72%

Which inhibition [1] does the source give for `N#Cc1cc(C(=O)Nc2ccccc2)c(N)nc1SCC(=O)NC(c1ccccc1)c1cccs1` (stereo not given) here?
Its inhibition is 4.19%.

And the inhibition [2]?
Its inhibition is 1.36%.

And the inhibition [3]?
The inhibition was 4.48%.

How did the inhibition [1] turn out when `CCN(CC)C(=O)c1cccc(C=Cc2ccc(-c3c(C)[nH]c(C)c(Cl)c3=O)cc2)c1` was run?
The inhibition was 2.65%.

What about the inhibition [2] of the same compound?
The inhibition was 2.83%.

And the inhibition [3]?
Its inhibition is 1.56%.

`COc1cc(CNCCCNc2nc3ncccc3[nH]2)c2[nH]cc(Br)c2c1` was tested. Which inhibition [1] did it give?
Its inhibition is 23.9%.

And the inhibition [2]?
Its inhibition is 43.1%.

What about the inhibition [3] of the same compound?
The inhibition was 21.6%.

For `COC(=O)c1c(C#N)c(OC)cc(O)c1CSC[C@H](Nc1nc(-c2ccc([N+](=O)[O-])cc2)cs1)C(=O)NCCN1CCCCC1`, which inhibition [1] is on record?
The inhibition was -1.73%.

And the inhibition [2]?
Its inhibition is 0.29%.

And the inhibition [3]?
The inhibition was -0.42%.

How did the inhibition [1] turn out when `Oc1ccc(-c2cc(COc3ccccc3C(F)(F)F)c(C3=CCNCC3)cc2COc2ccccc2C(F)(F)F)cc1` was run?
Its inhibition is 2.69%.

And the inhibition [2]?
Its inhibition is 2.67%.

What about the inhibition [3] of the same compound?
The inhibition was -0.12%.

For `CC(C)Cn1cc(C2CCN(CCN3CCC(CNC(=O)c4ccc(-c5ccc(C#N)cc5)cc4)CC3)CC2)c2ccccc21`, which inhibition [1] is on record?
Its inhibition is 2.71%.

And the inhibition [2]?
Its inhibition is 5.31%.

What about the inhibition [3] of the same compound?
Its inhibition is 2.53%.

With `CC(=O)Nc1cccc(Nc2nccc(-c3c(-c4cccc(NC(=O)c5c(F)cccc5F)c4)nn4ncccc34)n2)c1` as the compound, how does the inhibition [1] read?
The inhibition was 6.99%.

And the inhibition [2]?
The inhibition was 11%.

What about the inhibition [3] of the same compound?
Its inhibition is 1.53%.

For `CCC(CSC1CCCCC1)N(C)CCN(C)C(CC)CSC1CCCCC1` (stereo not given), which inhibition [1] is on record?
The inhibition was 7.39%.

And the inhibition [2]?
The inhibition was 36.7%.

And the inhibition [3]?
The inhibition was 4.54%.

With `O=C(Nc1cccc(-c2ccc(-c3nc4cc(F)ccc4[nH]3)cc2)c1)c1csnn1` as the compound, how does the inhibition [1] read?
The inhibition was 12.4%.

And the inhibition [2]?
The inhibition was 11.9%.

And the inhibition [3]?
The inhibition was 11.1%.

Which results are given for `COc1ccc(-c2cccc(NC(=O)c3cccc(F)c3)c2)cc1CN1CCCN(C)CC1`?
inhibition [1]: 2.17%; inhibition [2]: 1.16%; inhibition [3]: -0.49%

`CSc1ccccc1NC(=S)NC1CCN(CCCCCNC(=O)/C=C/c2ccc(Cl)c(Cl)c2)CC1` was tested. Which inhibition [1] did it give?
The inhibition was 4.66%.

And the inhibition [2]?
Its inhibition is 4.89%.

What about the inhibition [3] of the same compound?
The inhibition was 4%.

`CN(C(=O)/C=C/c1c(Cl)cccc1Cl)C1CCN(CCCCCNC(=O)/C=C/c2ccc(Cl)c(Cl)c2)CC1` was tested. Which inhibition [1] did it give?
Its inhibition is 2.14%.

And the inhibition [2]?
Its inhibition is 2.38%.

And the inhibition [3]?
Its inhibition is 1.38%.

For `COc1cccc(CN2CCC3(CC2)CN(C(=O)Nc2ccc(Cl)c(Cl)c2)C3)c1`, which inhibition [1] is on record?
Its inhibition is 2.87%.

What about the inhibition [2] of the same compound?
The inhibition was 3.53%.

And the inhibition [3]?
The inhibition was 3.35%.

For `O=C(Cn1c(SCc2cccc(F)c2F)cc(=O)c2ccccc21)N(CCN1CCCCC1)Cc1ccc(-c2ccc(C(F)(F)F)cc2)cc1`, which inhibition [1] is on record?
Its inhibition is -1.53%.

And the inhibition [2]?
Its inhibition is -1.37%.

What about the inhibition [3] of the same compound?
Its inhibition is -1.85%.

For `CC(C)(C)c1ccc(CN2CCC(CNC(=O)c3cc(-c4ccccc4)nc4ccccc34)CC2)cc1`, which inhibition [1] is on record?
The inhibition was -2.07%.

What about the inhibition [2] of the same compound?
The inhibition was 0.33%.

What about the inhibition [3] of the same compound?
The inhibition was -1.73%.

With `COc1ccc(C2CC(c3cccs3)=NN2C(=O)c2ccco2)cc1OC` (stereo not given) as the compound, how does the inhibition [1] read?
Its inhibition is 5.38%.

And the inhibition [2]?
The inhibition was 4.8%.

And the inhibition [3]?
Its inhibition is 4.31%.

Which inhibition [1] does the source give for `CCCCC(=O)Nc1nonc1-c1ccc(OCC)c(OCC)c1` here?
Its inhibition is -0.29%.

What about the inhibition [2] of the same compound?
The inhibition was -0.24%.

And the inhibition [3]?
Its inhibition is -4.47%.

How did the inhibition [1] turn out when `O=C(/C=C/c1ccc(Cl)c(Cl)c1)NCCCCCCN1CCCN(C(=O)Nc2cccc(C(F)(F)F)c2)CC1` was run?
Its inhibition is 5.59%.

And the inhibition [2]?
The inhibition was 4.35%.

And the inhibition [3]?
The inhibition was 0.59%.

With `O=C(Nc1cccc(CN2CCCN(Cc3cccc(O)c3)CC2)c1)c1ccc(Cl)c(Cl)c1` as the compound, how does the inhibition [1] read?
The inhibition was 13.9%.

What about the inhibition [2] of the same compound?
Its inhibition is 12.1%.

And the inhibition [3]?
Its inhibition is 13.8%.

Which results are given for `COc1cccc2cc(C(=O)N[C@@H](CC(C)C)C(=O)N[C@H](C=NNC(=O)OC(C)(C)C)CC(C)C)oc12`?
inhibition [1]: 2.6%; inhibition [2]: 1.47%; inhibition [3]: 0.48%

For `COc1ccc2nccc([C@@H](O)CN3CCC(NCc4nc5c(cc4Cl)OCC(=O)N5)C(F)C3)c2c1` (stereo not given in full), which inhibition [1] is on record?
Its inhibition is 1.37%.

And the inhibition [2]?
The inhibition was 0.56%.

What about the inhibition [3] of the same compound?
Its inhibition is 0.2%.

`CCN(CC)/C(=N/C(=N)Nc1ccc(Cl)cc1)NCCCCCCCCN/C(=N\C(=N)Nc1ccc(Cl)cc1)N(CC)CC` was tested. Which inhibition [1] did it give?
The inhibition was 0.33%.

And the inhibition [2]?
The inhibition was -0.74%.

What about the inhibition [3] of the same compound?
The inhibition was -0.07%.

How did the inhibition [1] turn out when `O=[N+]([O-])c1cccc(CNCC2CCN(Cc3ccc(-c4ccccc4)cc3)CC2)c1` was run?
The inhibition was 3.06%.

What about the inhibition [2] of the same compound?
The inhibition was 2.39%.

What about the inhibition [3] of the same compound?
The inhibition was 0.56%.

Which inhibition [1] does the source give for `O=C(Nc1ccc(Cl)cc1)c1ccc(CN2CCCN(Cc3cccc(O)c3)CC2)cc1` here?
The inhibition was 1.65%.

And the inhibition [2]?
The inhibition was 1.35%.

What about the inhibition [3] of the same compound?
The inhibition was 2.47%.
